Among all 390,000 compounds or so, about 55 (0.01%) were called active. Not all results are given here. A number with no mark means an inactive call. Calls follow the shape of the dose curve; as a rule, active = well fitted inhibition curve with a large enough effect; inconclusive = small, poorly fitted or top-dose-only effect; inactive = no such curve, though single readings can be large or run the other way.
Target: Thioredoxin reductase 1, cytoplasmic (Rattus norvegicus) (UniProt O89049)
Assay: qHTS Assay for Substrates of Mammalian Selenoprotein Thioredoxin Reductase 1 (TrxR1): qHTS; also: nearly all actives have a fitted effect of over 50% in size
Conditions: purified TrxR1 substrate turnover, NADPH consumption readout; series mostly up to 114 µM; activity change, negative = substrate turnover: at the top concentration
Description: The selenoprotein thioredoxin reductase (TrxR; EC 1.8.1.9) is a FAD containing homodimeric pyridine nucleotide-disulfide oxidoreductase with many cellular roles. Together with NADPH and its prime substrate thioredoxin (Trx), the enzyme forms the core of the Trx system. The mammalian Trx system exerts a wide spectrum of functions including redox regulation, antioxidant defense, regulation of transcription factors as well as support of cell growth and replication. Many of these functions involve the reduction of Trx, which may subsequently reduce a number of different substrates including ribonucleotide reductase, peroxiredoxins or NFkB. Mammalian TrxR itself also has a broad substrate specificity, reducing both protein and non-protein substrates, including low molecular weight compounds such as dehydroascorbate, lipoic acid, ubiquinone, and juglone. In addition, several drugs in clinical use for anticancer treatment are indeed known to target TrxR1.
This BioAssay is a validation of an NADPH fluorescence-based, dual-purpose qHTS rTrxR1 assay designed to find potential inhibitors and substrates of rTrxR1. For this particular BioAssay, actives are potential substrate. See related BioAssay for inhibition data deposition.
NIH Molecular Libraries Probe Production Network [MLPCN]
NIH Chemical Genomics Center [NCGC]
Assay Provider: Elias Arner, Karolinska Institute
Assay protocol: 2 uL of reagents (buffer in column 4 as negative control and 90 nM rTrxR1 in columns 1-3 and 5-48) were dispensed into Greiner black solid-bottom 1,536-well assay plates, followed by 1 uL of NADPH (400 uM final concentration) to each well. The plates were centrifuged at 1000 rpm for 15 seconds and subsequently incubated for 5 min at room temperature (~22 deg C) to allow for rTrxR1 reduction. Compounds (23 nL) were then transferred via Kalypsys pin tool equipped with 1536-pin array (10 nL slotted pins, V&P Scientific, San Diego, CA). In addition, a duplicate 2-fold serial dilution of the control compounds auranofin, a known gold-based TrxR1 inhibitor, and juglone (5-hydroxy-1,4-naphthoquinone), a natural TrxR1 substrate, were pin-transferred to columns 2 and 3, respectively. After incubation for 15 min at room temperature (~22 deg C), 1 uL of selenite (400 uM final concentration) were dispensed to each well. The plate was immediately transferred to a ViewLux high-throughput CCD imager (PerkinElmer), wherein kinetic measurements of NADPH fluorescence (Ex 340 nm, Em 450 nm) were acquired (8 minute kinetic read, see Table 1). Read 1 was utilized to assess the capacity of a compound to serve as an rTrxR1 substrate, i.e. a decrease in NADPH fluorescence compared to the no-compound background is an indication of a substrate behavior for that particular compound. For inhibitory activity of a compound, delta values, computed as the difference in fluorescence intensity between the first and last reads of an 8-minute time kinetic window, were used. All reagents were diluted in an assay buffer consisting of 50 mM Tris-HCl, pH 7.5, 2 mM EDTA, and 0.01% Tween-20.
Throughout the screen, reagent bottle and all liquid lines were made light-tight to minimize reagent degradation. All screening operations were performed on a fully integrated robotic system (Kalypsys, San Diego, CA) containing one RX-130 and two RX-90 anthropomorphic robotic arms (Staubli, Duncan, SC). Library plates were screened starting from the lowest and proceeding to the highest concentration, and a 'double-pinning' step of the highest concentration was required to access higher concentrations of compounds. Vehicle-only plates, with DMSO being pin-transferred to the columns 5-48, were inserted uniformly at the beginning and the end of each library in order to monitor and record any shifts in the background, which can be affected by reagent dispensers or loss in enzyme activity over time. […]
% is scaled to controls: 0 for no effect and ±100 for the full control effect.

Thioredoxin reductase 1, cytoplasmic (Rattus norvegicus), sequence (O89049 whole entry, looked up): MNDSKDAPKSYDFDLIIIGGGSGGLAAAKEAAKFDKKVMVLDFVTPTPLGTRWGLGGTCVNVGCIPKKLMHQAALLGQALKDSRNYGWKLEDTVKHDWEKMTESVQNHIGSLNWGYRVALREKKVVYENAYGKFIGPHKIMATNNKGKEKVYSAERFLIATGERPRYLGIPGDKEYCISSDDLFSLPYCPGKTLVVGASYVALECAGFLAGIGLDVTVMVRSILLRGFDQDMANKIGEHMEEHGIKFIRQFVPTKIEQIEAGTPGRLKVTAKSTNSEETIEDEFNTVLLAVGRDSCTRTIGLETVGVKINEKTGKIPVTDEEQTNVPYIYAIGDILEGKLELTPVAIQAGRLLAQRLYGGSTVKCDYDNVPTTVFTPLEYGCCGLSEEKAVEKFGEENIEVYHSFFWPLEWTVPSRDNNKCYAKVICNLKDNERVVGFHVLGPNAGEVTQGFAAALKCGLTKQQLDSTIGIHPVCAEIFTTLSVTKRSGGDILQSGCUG

SMILES	activity change, negative = substrate turnover
Cc1ccc(NC(=O)c2ccc3[nH]c(C)cc(=O)c3c2)c(C)c1	-6.49%
O=C(COC(=O)c1ccccc1OCCOc1ccccc1)Nc1cccc(Br)c1	4.75%
O=C1CC(c2ccc(F)cc2F)c2cc3c(cc2N1)OCO3 (stereo not drawn)	-6.86%
NS(=O)(=O)c1ccc(NC(=O)CSc2nnc3c(n2)[nH]c2ccccc23)cc1	3.13%
COc1cc2[nH]c(C)c(CCN3CCN(c4ccccc4)CC3)c2cc1OC	-6.51%
COc1ccc(CCNC(=O)CCCn2c(=O)c3ccccc3n(Cc3ccc(C)cc3)c2=O)cc1OC	5.29%
Cc1ccc(-c2cc(N)n(Cc3cccc(Cl)c3)n2)cc1	-9.95%
Oc1ccc(Cn2cc[nH]c2=S)cc1	2.64% [at 57.1 µM]
OCC(O)C(O)C(O)C(O)C=Nc1ccc(/C=C/c2ccnc3ccccc23)cc1 (stereo not drawn)	5.9% [at 0.0914 µM]
CC(C)CNc1ncnc2c1nnn2C	-1.51% [at 57.1 µM]
CCN1CCN(c2ccc(/C=C/c3ccnc4ccccc34)cc2)CC1	-2.31%
CCC(C(=O)Nc1cccc(-c2nc3cccnc3s2)c1C)c1ccccc1 (stereo not drawn)	14%
COC(=O)c1scc(-c2ccccc2)c1S(=O)(=O)Nc1ccccc1	6.31% [at 57.1 µM]
C(=Nc1ccc(/C=C/c2ccnc3ccccc23)cc1)Nc1ccc(/C=C/c2ccnc3ccccc23)cc1	-7.45%
COc1cc2nc(N3CCCN(C)CC3)nc(NC3CC3)c2cc1OC	23.4%
Cc1ccc(Cl)cc1NC(=O)NC1COc2ccccc2C1 (stereo not drawn)	-4.68% [at 57.1 µM]
O=C(NCc1ccccc1)c1cccc(NC(=O)N2CCSc3ncccc32)c1	14.6%
CC1(C)CC(=O)c2cc(C(=O)NCc3ccccc3)c(=O)[nH]c2C1	-6.92%
CCCCCCCNc1ccc(/C=C/c2ccnc3ccccc23)cc1	-6.31%
O=C(CC1Oc2ccc(Cl)cc2NC1=O)NCc1ccccc1 (stereo not drawn)	10.4%
CSc1cccc(NC(=O)CN2C(=O)CCc3cc(S(=O)(=O)N4CCCCC4)ccc32)c1	5.52% [at 57.1 µM]
Cc1ccc(NC2=C(c3ccc(C(F)(F)F)cc3)C(=O)c3ccccc32)cc1F	-10.1%
CNC(=O)c1ccc(-c2nc(CN3CCc4ccccc43)c(C)o2)cc1	5.73% [at 57.1 µM]
O=C(c1ccco1)N(Cc1cccs1)c1ccc(O)cc1	-12.1%
S=c1[nH]c(=S)c2n[nH]nc2[nH]1	-1.94% [at 0.0914 µM]
CC(C)(C)c1ccc(C(=O)C[N+]2(C)CCCc3ccccc32)cc1 (stereo not drawn)	0.15%
O=C(O)C1=C/C(=C/C=[N+]2c3cc(O)c(O[C@H]4OC(CO)[C@@H](O)[C@@H](O)[C@@H]4O)cc3C[C@@H]2C(=O)[O-])C[C@H](C(=O)O)N1 (stereo partly drawn)	-2.67%

SMILES	activity change, negative = substrate turnover
CC1CC(C)CN(c2oc(-c3ccc(OCc4ccc(Cl)cc4)cc3)nc2C#N)C1 (stereo not drawn)	6.36% [at 0.0914 µM]
c1ccc(Cn2nnc3c(N4CCCCC4)ncnc32)cc1	-2.36%
CCC(=O)N1CCc2cc(S(=O)(=O)NC(C(=O)NCCc3ccc(C)cc3)C(C)C)ccc21 (stereo not drawn)	5.25%
OCCNc1ncnc2oc(-c3ccco3)c(-c3ccco3)c12	51.2%
O=[N+]([O-])c1ccc(/C=C/c2ccc3cccnc3c2)cc1	-4.78%
Cc1ccc(-c2nc3ccccn3c2Nc2ccc(F)cc2)o1	207%
O=C(Nc1ccc(O)c(-c2nc3ccccc3o2)c1)c1ccc(-c2cccc(Cl)c2)o1	-3.24%
CCc1cccc(NC(=O)CN(C)S(=O)(=O)c2ccc3[nH]c4c(c3c2)CCCC4)c1	-8.34%
COc1cc2nc(C#Cc3nc4cc(OC)c(OC)cc4[nH]3)[nH]c2cc1OC	896%
NC(=O)Nc1ccc(/C=C/c2ccnc3ccccc23)cc1	8.44%
CCOC(=O)C1CCCN(C(=O)Cn2ncc3c(C)n(Cc4ccc(F)cc4)c(C)c3c2=O)C1 (stereo not drawn)	-4.95%
COc1ccc(/C=C/c2ccnc3ccccc23)cc1OC	-3.3%
O=C(Nc1ccc([N+](=O)[O-])cc1)c1cnn2c1NC(=C1CC1)C=C2C(F)F	3.87%
COc1ccc(-c2nc(CN3CCC(C(=O)NCc4ccccc4)CC3)c(C)o2)cc1OC	11%
Cc1c(CCO)sc[n+]1CC(=O)c1ccc2ccccc2c1	83.8%
CN(C)c1cccc2ccccc12	-13.4%
O=C(Nc1ccc(Cl)cc1)c1cnn2c1NC(=C1CC1)C=C2C(F)F	8.83%
O=C(Cn1cc(SCc2ccccc2)c2ccccc21)N1CCCCC1	-7.71%
Cc1ccc(C(=O)Nc2ccc(OCc3cc(=O)n4c5c(sc4n3)CCCC5)cc2)cc1	1.97%
N#Cc1ccc[n+](CC(=O)c2ccc(O)c(O)c2)c1	-13.3%
Cc1ccc(Nc2c(-c3ccc(C)s3)nc3ccccn23)cc1	inactive
COc1ccc(S(=O)(=O)Nc2cccc3cccnc23)c(N)c1	-1.46%
Cc1cccc(-c2nnc(SC(C)C(=O)Nc3ccccc3)n2C)c1 (stereo not drawn)	6.08%
CCn1c(C)c(C)c2cc(C(=O)NCCc3cc(OC)ccc3OC)ccc21	5.36% [at 57.1 µM]
Cc1csc[n+]1CCC1CCCCC1	10.5%
CC(C)(C)C1CCC(NC(=O)c2cnn3c2NC(=C2CC2)C=C3C(F)F)CC1 (stereo not drawn)	3.26%

Reference: PubChem BioAssay AID588456 (National Center for Advancing Translational Sciences (NCATS), 2011)
